The source of these data is PubChem BioAssay AID1347075 (National Center for Advancing Translational Sciences (NCATS), 2019).

Hit rate of the full screen: of about 400,000 compounds, about 5,500 (1.4%) were called active. About 9% were inconclusive and are not listed. The sample holds actives, similar compounds and a random draw of the others, so the mix is not that of the screen. Unmarked numbers belong to inactive results. The call rests on the fitted dose curve; in most records, active means well fitted cell-killing curve with a large enough effect; inconclusive means small, poorly fitted or top-dose-only effect, or effect the other way; inactive means flat fitted curve, though single readings scatter.
On the % scale 0 is the no-effect control and ±100 the full control effect; potency means the concentration at half of the fitted maximal effect.

This experiment in a line: qHTS assay for MDR1-selective chemotherapeutics: Primary screen using the parental adenocarcinoma cell KB-3-1. Further: nearly all actives have a fitted effect of over 60% in size. The conditions noted are these: KB-3-1 viability, CellTiter-Glo ATP luminescence, 72 h; series mostly up to 46.1 µM; activity change, negative = cytotoxic: at the top concentration. An outline of the steps:
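KB-3-1 parental drug-naive adenocarcinoma cells in DMEM/10% FBS, incubated 72 h at 37 C with pin-transferred compounds across a concentration series. Viability by CellTiter-Glo luminescence; concentration-response curves fitted after normalization.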
In general terms: Quantitative high-throughput screening tests each substance at several concentrations.
With `c1ccc(CNCc2ccc(CNCc3ccccc3)cc2)cc1`, the “activity change, negative = cytotoxic” value is 1.49%.
Still for that read-out and setting: the value for `COc1ccc(CNC(=O)c2cc3cccc(OC)c3oc2=O)cc1` was 3.72%; that for `CC(C)Sc1oc(-c2cccs2)nc1S(=O)(=O)c1ccc(Cl)cc1` was 4.33%.
Regarding `CC[C@]1(O)C[C@@H]2CN(CCc3c([nH]c4ccccc34)[C@@](C(=O)OC)(c3cc4c(cc3OC)N(C)[C@H]3[C@@](O)(C(=O)OC)[C@H](OC(C)=O)[C@]5(CC)C=CCN6CC[C@]43[C@@H]65)C2)C1`, the Potency is 0.164 µM (active).
As for `CCOC(=O)c1cc2c(ccn2C)n1CC(=O)N1CCC(C)CC1`, the Potency is 23.1 µM (active).
For `Fc1ccc2nc(-c3ccccc3)nc(SCc3nnc(-c4ccccc4)o3)c2c1`, the “activity change, negative = cytotoxic” value is 15.5%.
Regarding `Cc1oc2c(c1C(=O)Nc1ccc(F)c(F)c1)C1=NCCN1C=N2`, the “activity change, negative = cytotoxic” value was 16.5%.
For the molecule `O=C(Nc1nc(-c2ccc3c(c2)OCO3)cs1)c1ccncc1`, the Potency is 2.91 µM (active).
Take `Cc1cccc(NC(=O)CSc2nc3c([nH]c4ccccc43)c(=O)n2-c2cc(C)cc(C)c2)c1`: the “activity change, negative = cytotoxic” value was 9.13%.
Same read-out and setting: the value for `Cc1ccc(C)c(N2CCN(C(=O)C3CCC(CNS(=O)(=O)c4cccs4)CC3)CC2)c1` (stereo not drawn) was -7.67%.
On to `CC(C)c1ccc(Cn2c(COc3ccccc3)nc3ccccc32)cc1`, for which the Potency entry was “inactive”.
Same read-out and setting: next, `N#CC(C#N)=CN=c1ccn(Cc2ccc(Cl)cc2Cl)cc1`: 16.4 µM (active).
As for `O=[N+]([O-])c1c(NCCO)cc(Sc2nc3ccccc3s2)c2nonc12`, the “activity change, negative = cytotoxic” value was -1.45%.
On the same count and under the same terms, the value for `Cc1ccc(CN2CCCn3nc(C(=O)NCc4ccccc4Cl)cc3C2=O)cc1` was -19.7%.
Still for that read-out and setting: next, `COc1ccc(-c2nc3c4ccccc4n(CC(=O)Nc4ccc(C(C)=O)cc4)c(=O)n3n2)cc1`: 11.5%; `Cc1noc(C)c1S(=O)(=O)N(CC(=O)Nc1ccc2c(c1)OCCO2)c1ccc(C(C)C)cc1`: -18.5%; `CC1=C(C(=O)Nc2ccccc2Cl)C(c2cccs2)n2ncnc2N1` (stereo not drawn): -2.1%.
Same read-out and setting: next, `O=C(CCS(=O)(=O)c1cc(Br)cc2c1N(C(=O)C1CC1)CC2)Nc1ccc(C(F)(F)F)cc1`: 4.76%; `COc1cc(OC)c(N(C)C(=O)c2cc3c(=O)oc4ccccc4c3s2)cc1Cl`: -2.75%.
For `CCc1ccccc1OCCSc1nc(-c2cccs2)nc2cc(=O)[nH]n12`, the “activity change, negative = cytotoxic” value was -16.6%.
On the same count and under the same terms, next, `CCOc1ccc(Nc2nc3c(S(=O)(=O)c4cccc(Cl)c4)nnn3c3ccsc23)cc1`: -4.65%.
On to `CCOc1ccc2nc(N3CCCC(C(=O)Nc4cc(C)ccc4C)C3)sc2c1` (stereo not drawn), for which the “activity change, negative = cytotoxic” value is -4.09%.
Same read-out and setting: next, `COc1cc(NC(=O)c2nn(-c3ccc(C)cc3)c(=O)c3c2c2ccccc2n3C)cc(OC)c1OC`: 5.86%; `CCCCn1cc(S(=O)(=O)c2ccc(OCC)cc2)c(=O)c2cc(OC)c(OC)cc21`: 3.26%.
Take `COc1cc(C=C(OC(C)=O)c2ccc3c(c2)OCO3)cc(OC)c1OC`: the “activity change, negative = cytotoxic” value is 3.24%.
Same read-out and setting: next, `Cc1ccc2oc(=O)c3cnn(CC(=O)N4CCN(c5cccc(Cl)c5)CC4)c3c2c1`: -1.01%.
Same read-out and setting: next, `CCOC(=O)c1cc(-c2sc(NC(=O)c3ccccc3)nc2C)n(CCO)n1`: -1.47%.
The same measure, in the same setting: next, `COc1cccc(-c2nc(S(=O)(=O)c3ccc(C)cc3)c(NCc3ccccc3)o2)c1`: -8.2%; `CC(=O)c1c(C)oc2ccc(NS(=O)(=O)c3ccc(C(=O)O)cc3)cc12`: 19.3%.
For the molecule `Cc1ccc(NC(=S)N(CCCN2CCCC2)Cc2cccn2Cc2ccc(Cl)cc2)cc1`, the Potency was 20.6 µM (active).
`O=C(Nc1cc(-c2nc3ccccc3o2)ccc1Cl)c1cc([N+](=O)[O-])ccc1N1CCOCC1`: the “activity change, negative = cytotoxic” value was -0.615%.
The same measure, in the same setting: next, `O=C(O)c1ccc(CSc2nc3cccnc3n2Cc2cccc(F)c2)cc1`: 5.86%.
On to `COc1cc(Cn2c3ccc(NC(=O)CC(C)c4ccccc4)cc3c(=O)n2C)ccc1F` (stereo not drawn), for which the Potency was 16.4 µM (active).
On the same count and under the same terms, the value for `COC(=O)Nc1nc2ccc(Sc3ccccc3)cc2[nH]1` was 1.46 µM (active).
Consider `S=c1[nH]nc(-c2ccco2)n1/N=C/c1ccc(Br)s1`, for which the “activity change, negative = cytotoxic” value was -2.84%.
Regarding `COc1cc(CNCCSc2nnnn2C)ccc1OCc1c(F)cccc1Cl`, the Potency was 18.4 µM (active).
Take `Cc1cccc(C(=O)NCCc2nc3ccccc3n2Cc2ccccc2Cl)c1`: the “activity change, negative = cytotoxic” value is -12%.
Consider `CCOC(=O)C1CCCN(C(=O)c2ccc(-n3ccc4ccccc43)s2)C1` (stereo not drawn), for which the “activity change, negative = cytotoxic” value is 4.41%.
The same measure, in the same setting: the value for `COc1ccccc1N1CC(C(=O)Nc2ccc(S(=O)(=O)N3CCOCC3)cc2)CC1=O` (stereo not drawn) was 8.27%.
Regarding `CCc1ccc(NC(=O)CN2C(=O)COc3ccc(S(=O)(=O)N4CCCC4)cc32)cc1`, the “activity change, negative = cytotoxic” value was 12.8%.
Same read-out and setting: the value for `OC(CBr)CN1CCCCC1` (stereo not drawn) was 25.7%; that for `Cc1cc(/C=C2/SC(=O)N(CC(=O)OC(C)C)C2=O)c(C)n1C` was -8.03%.
For `C=CCn1c(SCC(=O)NCCCO)nc2sc3c(c2c1=O)CCC3`, the “activity change, negative = cytotoxic” value is 2.97%.
On to `CCOc1[nH]n(-c2ccc(Cl)cc2)c(=O)c1C=Nc1ccc(O)cc1`, for which the Potency was 18.4 µM (active).
For the molecule `Cc1c(Nc2cc(N3CCCC(C)C3)c3nonc3c2[N+](=O)[O-])c(=O)n(-c2ccccc2)n1C` (stereo not drawn), the “activity change, negative = cytotoxic” value was 4.28%.
The same measure, in the same setting: the value for `COC(=O)c1ccc(NC(=O)c2cnn(-c3ccc(Cl)cc3)c2C2CCN(C(=O)OC(C)(C)C)CC2)cc1` was 5.93%; that for `O=[n+]1c2c(n([O-])c3cc(Br)ccc31)CCC2` was 2.63%; that for `Cc1ccc(OCC(=O)Nc2ccc3oc(=O)ccc3c2)cc1C` was 5.71%.
